# The campaign covered roughly 48,000 compounds. About 1,200 (2.5%) were called active. Not shown: some 2% with an inconclusive outcome.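 The calls were made as follows: active = activation of at least 60% and not above a set upper limit (about 1 call in 100 departs from these limits); inconclusive = activation of 40% to 60%, or above that upper limit; inactive = activation under 40%.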 The full list was thinned out, with actives kept by preference.
# Target: Probable G-protein coupled receptor 32 (Homo sapiens) (UniProt O75388)
# Sequence (O75388 whole entry, looked up): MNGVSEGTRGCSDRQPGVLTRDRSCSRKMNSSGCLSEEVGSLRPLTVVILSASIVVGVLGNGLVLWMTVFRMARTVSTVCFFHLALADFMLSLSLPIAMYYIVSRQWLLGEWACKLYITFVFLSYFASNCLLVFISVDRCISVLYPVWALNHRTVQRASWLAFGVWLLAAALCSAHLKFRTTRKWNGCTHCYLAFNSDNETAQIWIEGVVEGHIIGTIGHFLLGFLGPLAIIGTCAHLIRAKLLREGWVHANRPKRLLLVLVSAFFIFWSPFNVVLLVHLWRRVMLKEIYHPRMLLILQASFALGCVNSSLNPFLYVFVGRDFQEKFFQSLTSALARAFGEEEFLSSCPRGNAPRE
# Assay: qHTS for Agonists of Human Resolvin D1 Receptor DRV1; also: 0% is about no effect
# Settings: CHO-K1 GPR32 beta-arrestin PathHunter luminescence, 90 min; at 76.9 µM; stronger effect = higher value; zero percent set by DMSO-only wells
# Summary of the method: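 Beta-arrestin recruitment read-out: luminescence from complemented beta-Gal in CHO-K1 GPR32 PathHunter cells, measured 1 h after detection reagent at ambient temperature following 90 min compound exposure at 37 °C; DMSO served as basal (EC0) control.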
row,SMILES,activation
1,COc1cccc(CNC(=O)Cn2ncn3c(cc4ccccc43)c2=O)c1,-1.19% (inactive)
2,O=C(Nc1nnc(S(=O)(=O)N2CCOCC2)s1)c1cccc(Br)c1,93.4% (active)
3,CCc1ccccc1NC(=O)N1CCC2(CC1)Oc1ccccc1C(=O)N2Cc1ccccc1F,-16.7% (inactive)
4,Cc1ccc2cccc(NC(=O)C(C)Oc3ccc(C)c(C)c3)c2n1 (centres undefined),-2.89% (inactive)
5,O=C(Nc1ccc(O)c(-c2nc3ccccc3o2)c1)c1ccc(-c2cccc(Cl)c2)o1,10.7% (inactive)
6,COc1ccc(NC(=O)CSc2nc3ccccc3n2CC(=O)N2CCCCC2C)cc1 (centres undefined),-15.6% (inactive)
7,O=C(NC1CC(=O)N(c2ccc(F)cc2)C1)C1CCCCC1 (centres undefined),-2.56% (inactive)
8,Cc1ccc(NC(=O)C(Cc2ccccc2)NS(=O)(=O)c2ccc3c(c2)oc(=O)n3C)cc1C (centres undefined),4.78% (inactive)
9,Cc1ccc(NC(=O)CSc2nc3c([nH]c4ccccc43)c(=O)n2-c2ccccc2)cc1Cl,-26.8% (inactive)
10,COc1ccc(-c2noc(CSc3nc4ccc(C)cc4[nH]3)n2)cc1,23.5% (inactive)
11,CCOC(=O)c1ccc(NC(=O)C2CCN(S(=O)(=O)c3ccc4c(c3)CCCC(=O)N4)CC2)cc1,68.9% (active)
12,COc1ccc(C)cc1Nc1nc2ccccc2c2nnc(C)n12,9.83% (inactive)
13,CCCOC(=O)c1c(NC(=O)c2cc3nc(-c4ccc(OC)cc4)cc(C(F)(F)F)n3n2)sc2c1CCCC2,16% (inactive)
14,COc1cccc(Cn2c(SCc3ccc(C(=O)N4CCCCC4)cc3)nc3ccncc32)c1,30.7% (inactive)
15,Cc1c(NC(=O)Nc2ccc(F)c(Cl)c2)c(=O)n(-c2ccccc2)n1C,-8.62% (inactive)
16,CCC(Sc1nnc(-c2ccc(OC)cc2)c(-c2ccc(OC)cc2)n1)C(=O)NC1CCCCC1 (centres undefined),-11.5% (inactive)
17,CCOC(=O)C(Cc1ccccc1)NC(=O)CCc1c(C)nc2c(c(C)nn2-c2ccc(C)c(C)c2)c1C (centres undefined),-3.74% (inactive)
18,CSc1ccc(CCNC(=O)c2cnn(-c3ccccc3)c2-n2cccc2)cc1,-2.99% (inactive)
19,O=C(CSc1ncc(CO)n1Cc1ccc(Cl)cc1)NCc1ccc(F)cc1,39.5% (inactive)
20,Cc1cccc(-n2ncc(C(=O)N3CCc4ccccc4C3)c2C2CCN(C(=O)OC(C)(C)C)CC2)c1,-17.8% (inactive)
21,COc1ccc(NC(=O)Cn2c(=O)cc(C)c3c(C)nn(-c4cccc(Cl)c4C)c32)cc1OC,-11.5% (inactive)

row,SMILES,activation
1,CC(=O)Nc1ccc(NC(=O)C2CCCN(S(=O)(=O)c3ccc4c(c3)CCCC(=O)N4)C2)cc1 (centres undefined),16.8% (inactive)
2,Cc1ccc(C)c(Oc2c(C(F)(F)F)oc3c(CN4CCN(C)CC4)c(O)ccc3c2=O)c1,-14.3% (inactive)
3,CCCCN(C)CCCNC(=O)CN1N=C(c2ccc(OC)cc2)CCC1=O,11.3% (inactive)
4,COc1cccc(-c2nnc3n(CCc4ccccc4)c(=O)c4ccccc4n23)c1O,77.1% (active)
5,COC(=O)c1c(NC(=O)CCCOc2ccccc2)sc2c1CCC(C)C2 (centres undefined),7.01% (inactive)
6,CCn1cc(C(=O)NCc2ccc(C)cc2)c(=O)c2cc(S(=O)(=O)N3CCc4ccccc4C3)ccc21,70.1% (active)
7,COc1ccc(NC(=O)CCc2nnc3n(CC(C)C)c(=O)c4ccccc4n23)cc1OC,10.7% (inactive)
8,O=C(NCCc1ccccc1)c1ccc2c(c1)N(Cc1ccccc1)C(=O)c1ccccc1S2(=O)=O,92.4% (active)
9,CCn1cc(C(=O)N2CCN(c3cc(Cl)ccc3C)CC2)c(=O)c2cc(S(=O)(=O)N3CCCC3)ccc21,-4.63% (inactive)
10,CN(Cc1ccccc1)C(=O)c1cn(C)c2ccc(S(=O)(=O)N3CCCCC3)cc2c1=O,13.1% (inactive)
11,CCOc1ccc(N(CC)C(=O)c2cc3c(=O)oc4ccccc4c3s2)cc1,21.3% (inactive)
12,COc1ccc(NC(=O)CCCN2C(=O)CCn3nc(-c4cn(C)c5ccccc45)cc32)cc1OC,17.2% (inactive)
13,COc1ccc(Cl)cc1NC(=O)NCC1CCN(Cc2ccccc2F)CC1,-10.4% (inactive)
14,CCOC(=O)c1c(NC(=O)COc2cc(C)ccc2C(C)C)sc(C)c1C,-11% (inactive)
15,Cc1ccc(NC(=O)Cn2c(=O)n(-c3ccccc3)c(=O)c3c4c(sc32)CCCC4)cc1,-1.44% (inactive)
16,CCc1nn(CCCN2CCN(c3cccc(Cl)c3)CC2)c(=O)n1CCOc1ccccc1,89.4% (active)
17,CCN(CCCNC(=O)c1cc2cc3cc(OC)ccc3nc2s1)c1ccccc1,-15.5% (inactive)
18,CCOC(=O)c1ccc(CN(Cc2ccccc2)S(=O)(=O)c2ccc(Cl)cc2)cc1,-16.7% (inactive)
19,Cc1ccccc1NC(=O)Cn1cc(C(=O)c2cccs2)c2ccccc21,-6.21% (inactive)
20,Cc1ccc(C)c(N2CCN(CCCNC(=O)Nc3ccc(Cl)cc3)CC2)c1,37.2% (inactive)
21,Cc1ccc(C)c(S(=O)(=O)n2nc(C)c(S(=O)(=O)N3CCC(C)CC3)c2C)c1,-11.2% (inactive)

row,SMILES,activation
1,O=C(Nc1cccc(-c2nc3ccccc3o2)c1)c1cccc(Br)c1,-18.9% (inactive)
2,CN(CC(=O)Nc1cccc(C(F)(F)F)c1)S(=O)(=O)c1cccs1,67.5% (active)
3,CCOc1cccc(NC(=O)CSc2ncc(-c3ccc(Cl)cc3)[nH]2)c1,-15.1% (inactive)
4,CCOCCn1ccc2c(OCC(=O)NCc3ccc(C)cc3)cccc2c1=O,-7.09% (inactive)
5,CC1CCCCN1Cc1c(O)ccc2c(=O)c(-c3cccc(Cl)c3)c(C(F)(F)F)oc12 (centres undefined),-11.7% (inactive)
6,Cc1ccccc1C(=O)Nc1nnc(S(=O)(=O)N(C)c2ccc(Cl)cc2)s1,8.7% (inactive)
7,CCC(=O)N1CCc2cc(S(=O)(=O)NC(CC(C)C)C(=O)NCCc3cccc(C)c3)ccc21 (centres undefined),64.6% (active)
8,CCc1ccccc1NC(=O)N1CCN(C(=O)c2nsc3ccccc23)CC1,-15.9% (inactive)
9,CCCCC12CN3CC(C)(CN(C1)C3c1ccc(O)c(OC)c1)C2=O (centres undefined),-20.2% (inactive)
10,CCOc1ccc(CCNC(=O)c2csc3c2CCCCC3)cc1,3.74% (inactive)
11,O=C(CN1c2ccccc2S(=O)(=O)c2ccccc21)Nc1cccc(C(F)(F)F)c1,1.8% (inactive)
12,COc1ccc(-c2c(C)c3ccc(O)c(CN4CCCC4)c3oc2=O)cc1OC,-5.21% (inactive)
13,CCC(=O)N1CCc2cc(S(=O)(=O)NC(Cc3ccccc3)C(=O)NCc3ccc(C)cc3)ccc21 (centres undefined),-14.4% (inactive)
14,CC1=C(c2ccc(Cl)cc2)S(=O)(=O)N=C1N1CCN(c2cc(C)ccc2C)CC1,-14.2% (inactive)
15,COc1ccccc1N1CCN(CCCNC(=O)c2cnn(-c3ccccc3Cl)c2C2CCN(C(=O)OC(C)(C)C)CC2)CC1,-18.9% (inactive)
16,Cc1ccc(Cl)cc1N1CCN(S(=O)(=O)c2cc3[nH]c(=O)c(=O)[nH]c3cc2C)CC1,97% (active)
17,Oc1c(C(c2ccccc2Cl)N2CCOCC2)sc2nc(-c3ccco3)nn12 (centres undefined),-11.9% (inactive)
18,Cc1cccc(OCCCC(=O)Nc2sc3c(c2C(N)=O)CCC(C)C3)c1 (centres undefined),70.3% (active)
19,Cc1ccc(-c2cnc(NCc3ccc(C(C)C)cc3)n2C)cc1,-44.5% (inactive)
20,CCc1cccc(CC)c1NC(=O)Cn1c(=O)c(-c2cc(C)ccc2NC(C)=O)nc2ccccc21,-6.44% (inactive)
21,Cc1cccc(NC(=O)Cn2nc(-c3ccc(Cl)cc3)c3ccccc3c2=O)c1,-2.07% (inactive)

row,SMILES,activation
1,COc1cc(CNCCSc2nnnn2C)ccc1OCc1c(F)cccc1Cl,14.1% (inactive)
2,O=C(CSc1ncc(-c2ccccc2)[nH]1)Nc1ccc(F)cc1F,-23.6% (inactive)
3,Cc1ccccc1C(=O)NCc1nc(-c2ccc(Cl)cc2)no1,-2.46% (inactive)
4,CCOc1cc(C2c3c(-c4ccc(Br)cc4)n[nH]c3C(=O)N2c2ccc(Cl)cc2)ccc1O (centres undefined),85.1% (active)
5,Cc1ccccc1C(=O)N(Cc1ccc(N(C)C)cc1)CC1CCCO1 (centres undefined),-21.9% (inactive)
6,CCC1CCCCN1Cc1c(O)ccc2c(=O)c(Oc3ccccc3Cl)c(C(F)(F)F)oc12 (centres undefined),102% (active)
7,CCOC(=O)c1ccc(N2C(=O)c3n[nH]c(C)c3C2c2ccc(O)c(OC)c2)cc1 (centres undefined),21.2% (inactive)
8,COc1ccc(-n2ccnc(NCCc3ccc(Cl)cc3)c2=O)cc1OC,105% (active)
9,Cc1nn(Cc2ccc(F)cc2)c(C)c1NC(=O)c1cc(CC(C)C)on1,86.4% (active)
10,Cc1csc2nc(COc3ccc(NC(=O)COc4ccccc4)cc3)cc(=O)n12,63.9% (active)
11,CCCCNC(=O)c1cc(-c2ccc(Cl)c(Cl)c2)on1,8.61% (inactive)
12,O=C(c1cnn(-c2ccc(F)cc2)c1-n1cccc1)N1CCN(c2ccc(F)cc2)CC1,19% (inactive)
13,CC(Nc1ccc(-c2nc(-c3ccco3)no2)cc1[N+](=O)[O-])c1ccccc1 (centres undefined),-14.5% (inactive)
14,Cc1ccc(O)c(NC(=O)CCS(=O)(=O)c2nc(-c3ccc4c(c3)OCO4)cc(C(F)(F)F)n2)c1,-25.7% (inactive)
15,CCc1nc2c(cnn2-c2ccc(C)cc2)c(=O)n1-c1ccc(C)cc1,-4.43% (inactive)
16,O=C(Nc1nnc(C2CC(=O)N(c3ccc(Cl)cc3)C2)s1)c1ccco1 (centres undefined),-14.5% (inactive)
17,O=C(c1ccc2c(c1)N(Cc1ccccc1)C(=O)c1ccccc1S2(=O)=O)N1CCC(Cc2ccccc2)CC1,-8.72% (inactive)
18,Cc1ccc(C(=O)Nc2ccc(OCc3cc(=O)n4c(C)csc4n3)cc2)cc1,3.91% (inactive)
19,O=C(OCc1ccccc1)c1ccc(O)cc1,68.1% (active)
20,CC(C)(C)c1ccc(S(=O)(=O)Nc2ccc(O)c(Sc3nc4ccccc4s3)c2)cc1,2.42% (inactive)
21,CN1CC[C@H](c2c(O)cc(O)c3c(=O)cc(-c4ccccc4Cl)oc23)[C@H](O)C1,-16.5% (inactive)

# — PubChem BioAssay AID1346428 (National Center for Advancing Translational Sciences (NCATS), 2018)
